According to the supplement of paper PMC8728848:
This is one part of a sample in which the strongest signals are shown more often than they occur.

Experiments:
Experiment in all cases: glycan array binding signal (z-score within array); higher = stronger binding
Conditions in all cases: glycan notation: IUPAC condensed, linker removed; mutation: R186I
[1] = target: Fuc(a1-2)Gal(b1-3)GalNAc(b1-3)Gal
Outline: (§1)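 Columns mapping to the same glycan were averaged after glycan names were converted to IUPAC-condensed notation. The data come from 3228 arrays in the Consortium for Functional Glycomics database, limited to those with an available protein sequence. Binding is reported as a within-array Z-score averaged across arrays of one protein sequence and across linkers.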

[2] = target: Fuc(a1-2)Gal(b1-3)GalNAc(b1-3)Gal(a1-4)Gal(b1-4)Glc
Outline: as §1

[3] = target: Fuc(a1-2)Gal(b1-3)GlcNAc(b1-3)[Fuc(a1-3)[Gal(b1-4)]GlcNAc(b1-6)]Gal(b1-4)Glc
Outline: as §1

[4] = target: Fuc(a1-2)Gal(b1-4)GlcNAc(b1-2)Man(a1-3)[Fuc(a1-2)Gal(b1-4)GlcNAc(b1-2)Man(a1-6)]Man(b1-4)GlcNAc(b1-4)GlcNAc
Outline: as §1

[5] = target: Fuc(a1-2)[Gal(a1-3)]Gal(b1-3)GlcNAc(b1-2)Man(a1-3)[Fuc(a1-2)[Gal(a1-3)]Gal(b1-3)GlcNAc(b1-2)Man(a1-6)]Man(b1-4)GlcNAc(b1-4)GlcNAc
Outline: as §1

[6] = target: Fuc(a1-2)[Gal(a1-3)]Gal(b1-4)GlcNAc(b1-2)Man(a1-3)[Fuc(a1-2)[Gal(a1-3)]Gal(b1-4)GlcNAc(b1-2)Man(a1-6)]Man(b1-4)GlcNAc(b1-4)GlcNAc
Outline: as §1

[7] = target: Fuc(a1-2)[GalNAc(a1-3)]Gal(b1-3)GlcNAc(b1-2)Man(a1-3)[Fuc(a1-2)[GalNAc(a1-3)]Gal(b1-3)GlcNAc(b1-2)Man(a1-6)]Man(b1-4)GlcNAc(b1-4)GlcNAc
Outline: as §1

[8] = target: Fuc(a1-2)[GalNAc(a1-3)]Gal(b1-4)GlcNAc(b1-2)Man(a1-3)[Fuc(a1-2)[GalNAc(a1-3)]Gal(b1-4)GlcNAc(b1-2)Man(a1-6)]Man(b1-4)GlcNAc(b1-4)GlcNAc
Outline: as §1

[9] = target: Fuc(a1-2)[GalNAc(a1-3)]Gal(b1-4)GlcNAc(b1-3)Gal(b1-4)GlcNAc(b1-3)Gal(b1-4)GlcNAc
Outline: as §1

[10] = target: Fuc(a1-3)[Gal3S(b1-4)]GlcNAc
Outline: as §1

[11] = target: Fuc(a1-3)[Gal3S(b1-4)]GlcNAc6S
Outline: as §1

Gal(a1-4)Gal(b1-4)GlcNAc = target: Gal(a1-4)Gal(b1-4)GlcNAc
Outline: as §1

[12] = target: Gal(b1-3)Gal(b1-4)GlcNAc(b1-2)Man(a1-3)[Gal(b1-3)Gal(b1-4)GlcNAc(b1-2)Man(a1-6)]Man(b1-4)GlcNAc(b1-4)GlcNAc
Outline: as §1

[13] = target: Gal(b1-3)GalNAc(a1-3)[Fuc(a1-2)]Gal(b1-4)GlcNAc
Outline: as §1

[14] = target: Gal(b1-3)GlcNAc(b1-3)Gal(b1-4)GlcNAc
Outline: as §1

[15] = target: Gal(b1-3)GlcNAc(b1-3)Gal(b1-4)[Fuc(a1-3)]GlcNAc(b1-6)[Gal(b1-3)GlcNAc(b1-3)]Gal(b1-4)Glc
Outline: as §1

[16] = target: Gal(b1-3)GlcNAc(b1-6)Gal(b1-4)GlcNAc
Outline: as §1

[17] = target: Gal(b1-3)[Fuc(a1-4)]GlcNAc(b1-2)Man(a1-3)[Gal(b1-3)[Fuc(a1-4)]GlcNAc(b1-2)Man(a1-6)]Man(b1-4)GlcNAc(b1-4)GlcNAc
Outline: as §1

[18] = target: Gal(b1-3)[GlcNAc(b1-6)]GalNAc
Outline: as §1

[19] = target: Gal(b1-4)GlcNAc(b1-3)Gal(b1-3)GlcNAc
Outline: as §1

[20] = target: Gal(b1-4)GlcNAc(b1-3)[Gal(b1-4)GlcNAc(b1-6)]Gal(b1-4)GlcNAc
Outline: as §1

Gal3S(b1-4)Glc = target: Gal3S(b1-4)Glc
Outline: as §1

[21] = target: Gal3S(b1-4)[Fuc(a1-3)]Glc
Outline: as §1

[22] = target: GalNAc(b1-3)Gal(a1-4)Gal(b1-4)GlcNAc(b1-3)Gal(b1-4)Glc
Outline: as §1

Glc(a1-6)Glc(a1-6)Glc = target: Glc(a1-6)Glc(a1-6)Glc
Outline: as §1

GlcNAc(b1-3)Man = target: GlcNAc(b1-3)Man
Outline: as §1

[23] = target: Man(a1-2)Man(a1-3)[Man(a1-2)Man(a1-6)]Man(a1-6)[Man(a1-2)Man(a1-2)Man(a1-3)]Man
Outline: as §1

Man(a1-6)Man = target: Man(a1-6)Man
Outline: as §1

[24] = target: Neu5Ac(a2-3)Gal(b1-4)GlcNAc(b1-2)Man(a1-3)[GlcNAc(b1-2)Man(b1-4)GlcNAc(b1-2)Man(a1-6)]Man(b1-4)GlcNAc(b1-4)GlcNAc
Outline: as §1

[25] = target: Neu5Ac(a2-3)Gal(b1-4)[Fuc(a1-3)]GlcNAc
Outline: as §1

B1: Gal 3 (Homo sapiens), P17931 (protein)
chain: MADNFSLHDALSGSGNPNPQGWPGAWGNQPAGAGGYPGASYPGAYPGQAPPGAYPGQAPPGAYHGAPGAYPGAPAPGVYPGPPSGPGAYPSSGQPSAPGAYPATGPYGAPAGPLIVPYNLPLPGGVVPRMLITILGTVKPNANILDFQRGNDVAFHFNPRFNENNRRVIVCNTKLDNNWGREEIQSVFPFESGKPFKIQVLVEPDHFKVAVNDAHLLQYNHRVKKLNEISKLGISGDIDLTSASYTMI
glycan array binding signal (z-score) [1]: -0.188 | glycan array binding signal (z-score) [2]: -0.055 | glycan array binding signal (z-score) [3]: -0.187 | glycan array binding signal (z-score) [4]: 2.01 | glycan array binding signal (z-score) [5]: 5.08 | glycan array binding signal (z-score) [6]: 10.8 | glycan array binding signal (z-score) [7]: 3.39 | glycan array binding signal (z-score) [8]: 8.83 | glycan array binding signal (z-score) [9]: -0.113 | glycan array binding signal (z-score) [10]: -0.147 | glycan array binding signal (z-score) [11]: -0.154 | glycan array binding signal (z-score) (Gal(a1-4)Gal(b1-4)GlcNAc): -0.127 | glycan array binding signal (z-score) [12]: 11.1 | glycan array binding signal (z-score) [13]: -0.146 | glycan array binding signal (z-score) [14]: -0.166 | glycan array binding signal (z-score) [15]: -0.002 | glycan array binding signal (z-score) [16]: -0.173 | glycan array binding signal (z-score) [17]: -0.173 | glycan array binding signal (z-score) [18]: -0.128 | glycan array binding signal (z-score) [19]: 0.065 | glycan array binding signal (z-score) [20]: 0.077 | glycan array binding signal (z-score) (Gal3S(b1-4)Glc): -0.189 | glycan array binding signal (z-score) [21]: -0.171 | glycan array binding signal (z-score) [22]: 2.69 | glycan array binding signal (z-score) (Glc(a1-6)Glc(a1-6)Glc): -0.021 | glycan array binding signal (z-score) (GlcNAc(b1-3)Man): -0.189 | glycan array binding signal (z-score) [23]: -0.075 | glycan array binding signal (z-score) (Man(a1-6)Man): -0.185 | glycan array binding signal (z-score) [24]: -0.073 | glycan array binding signal (z-score) [25]: -0.164
